According to PubChem BioAssay AID504850 (National Center for Advancing Translational Sciences (NCATS), 2011):
About 1,200 (52%) of roughly 2,300 compounds were called active. About 34% were inconclusive and are not listed. Calls follow the shape of the dose curve; as a rule, active = well fitted inhibition curve with a large enough effect; inconclusive = small, poorly fitted or top-dose-only effect, or effect the other way; inactive = no such curve, though single readings can be large or run the other way. The set was probably picked from earlier hits. Some of the results follow.
Potency is read from the fitted curve at half-maximal effect.

Assay: Confirmation screen for delayed death inhibitors of the malarial parasite plastid, 48 hour incubation; also: nearly all actives have a fitted effect of over 65% in size
Details: P. falciparum-infected erythrocytes, luciferase growth; series mostly up to 28.7 µM
Method in brief: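 Erythrocytes infected with luciferase-expressing P. falciparum (2% hematocrit, 0.1% parasitemia) incubated with compounds 48 hours at 37 C, 5% CO2, in RPMI/Albumax. Growth inhibition scored as reduced luminescence after detection reagent.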
With `CCSc1nnc(N2C(=O)c3ccc(C(=O)c4ccc(C(=O)O)cc4)cc3C2=O)s1` the Potency was “inactive”. In the case of `COc1ccc(CCNC(=O)/C(=C/c2cccnc2)NC(=O)c2ccccc2)cc1OC`, the Potency is reported as 12.6 µM (active). In the case of `CCC/C(=N\NC(=O)c1ccco1)c1ccc(Cl)s1`, the Potency is reported as 11.2 µM (active). With `COC(=O)[C@@]12CCCN1[C@H](c1ccc(-c3cccc(Cl)c3)c(OC)c1)[C@H]1C(=O)N(C)C(=O)[C@H]12` the Potency was 2.82 µM (active). For `CCc1ccc(/C=C/c2c[nH]c3ccccc23)[n+](CC)c1`, the Potency was 0.126 µM (active). With `Clc1ccc2nc(-c3ccccn3)c(Nc3ccc4c(c3)OCO4)n2c1` the Potency was 11.2 µM (active). In the case of `O=C(/C=C/c1ccccc1)/C=C/c1ccccc1`, the Potency is reported as 11.2 µM (active). In the case of `CC(C)/C=C/CN1CCN(CCCc2ccccc2)C(CCO)C1` (stereo not drawn), the Potency is reported as 12.6 µM (active). With `Cc1ccc(S(=O)(=O)N(C)C)cc1NC(=O)c1cncc(Br)c1` the Potency was 8.91 µM (active). For `COc1ccccc1NC(=S)NCc1cccs1`, the Potency was “inactive”. With `Cc1nc([N+](=O)[O-])c(Br)n1CC(=O)c1ccc(Cl)cc1` the Potency was 10 µM (active). With `O=C1CSC(c2cccnc2)N1CCc1ccccn1` (stereo not drawn) the Potency was “inactive”. For `O=C(N/N=C/C(Cl)=C\c1ccccc1)c1cccs1`, the Potency was 5.01 µM (active). With `COc1ccc(-c2cc(C(=O)N/N=C/c3ccc4c(c3)OCO4)c3ccccc3n2)c(OC)c1` the Potency was 7.94 µM (active). With `CC(=O)NC[C@@H]1CN(c2ccc(N3CCOCC3)c(F)c2)C(=O)O1` the Potency was “inactive”. In the case of `O=C(CCl)Nc1cccc(Oc2cnccn2)c1`, the Potency is reported as 4.47 µM (active). In the case of `CCCNC(=O)c1nnsc1S(=O)(=O)c1ccc(Cl)cc1`, the Potency is reported as “inactive”. For `O=C(c1ccccc1Br)N1CCN(c2ccccn2)CC1`, the Potency was “inactive”. In the case of `N#C/C(=C\c1ccccn1)c1ccccn1`, the Potency is reported as 11.2 µM (active). In the case of `CCCCCn1c(=O)c2ccccc2n2c(CCl)nnc12`, the Potency is reported as 10 µM (active). For `Cc1nc([N+](=O)[O-])c(Br)n1CC(=O)c1ccc(F)cc1`, the Potency was 12.6 µM (active). In the case of `CC1=CC(C)(C)N2C(=O)C3(NCCc4c3[nH]c3ccccc43)c3cc(C)cc1c32` (stereo not drawn), the Potency is reported as 14.1 µM (active). In the case of `CCC(=O)N1CCc2cc(S(=O)(=O)N3CCN(c4cc(Cl)ccc4C)CC3)ccc21`, the Potency is reported as “inactive”. In the case of `CCCCNC(=O)c1onc(CSc2cccc3ccccc23)c1C(=O)O`, the Potency is reported as “inactive”. In the case of `NC(=O)COc1ccc(NC(=O)CC23CC4CC(CC(C4)C2)C3)cc1`, the Potency is reported as 11.2 µM (active). In the case of `CC1CN(c2nc(-c3ccc(Br)cc3)nnc2-c2ccccc2)CC(C)N1` (stereo not drawn), the Potency is reported as 3.98 µM (active). In the case of `CCOC(=O)c1c(NC(=O)CSc2ccccc2C(=O)O)sc(C)c1C`, the Potency is reported as “inactive”. For `CCOc1ccc(-c2cc(C(=O)O)c3ccccc3n2)c(OCC)c1`, the Potency was “inactive”. For `O=C(C1CCC1)N1CCc2cc(S(=O)(=O)NCc3ccco3)ccc21`, the Potency was “inactive”. For `O=C(CN(c1ccc2c(c1)OCCO2)S(=O)(=O)c1ccccc1)NCc1ccc(Cl)cc1`, the Potency was 7.94 µM (active). With `Cc1cccc(-n2ccc(=O)c(C(=O)Nc3ccc(S(=O)(=O)N4CCOCC4)cc3)n2)c1` the Potency was 11.2 µM (active). In the case of `COc1ccc(Nc2nnc(-c3ccccc3)c3ccccc23)cc1C(=O)N1CCCCC1`, the Potency is reported as 7.94 µM (active). With `O=C(NC1CCS(=O)(=O)C1)/C(=C\c1ccc(F)cc1)NC(=O)c1ccccc1` (stereo not drawn) the Potency was 15.8 µM (active). For `Cc1ccc(S(=O)(=O)Nc2cc(=O)[nH]c(SCc3ccc(Cl)cc3)n2)cc1`, the Potency was 11.2 µM (active). For `O=C(CC(c1ccccc1)c1cc(Br)ccc1O)NCCN1CCOCC1` (stereo not drawn), the Potency was 12.6 µM (active). For `O=C1C(=O)c2ccccc2C(O)=C1c1cccc([N+](=O)[O-])c1`, the Potency was 12.6 µM (active). With `Cc1cc(=O)n2nc(N3CCC(C(=O)NCc4ccc(Cl)cc4)CC3)sc2n1` the Potency was 12.6 µM (active). With `N#Cc1cccc(NC(=O)Cn2c3[n+](c4ccc(C(F)(F)F)cc42)CCCCC3)c1` the Potency was 4.47 µM (active). For `O=C(COc1ccccc1)N1c2ccccc2Sc2ccccc21`, the Potency was 14.1 µM (active). In the case of `COC(=O)c1cc(=O)n(Cc2cccs2)c(=Nc2ccccc2)s1`, the Potency is reported as “inactive”. With `O[C@@H](c1cc(C(F)(F)F)nc2c(C(F)(F)F)cccc12)[C@H]1CCCCN1` the Potency was 0.178 µM (active). With `CCOc1ccccc1NC(=O)c1cc(S(=O)(=O)NCc2ccco2)ccc1F` the Potency was 12.6 µM (active). For `COc1ccc(-n2c(C)cc(C(=O)Cn3c(NCCO)nc4ccccc43)c2C)cc1`, the Potency was 12.6 µM (active). With `Cc1cccc(NC(=O)[C@H](Cc2c[nH]c3ccccc23)NC(=O)[C@@H]2Cc3ccccc3CN2)c1` the Potency was 10 µM (active). In the case of `O=C(C#Cc1ccccc1)Nc1cccc(F)c1`, the Potency is reported as 7.94 µM (active). For `CCCCCCC1C(C#N)=C(N)OC2=C1C(=O)CCC2` (stereo not drawn), the Potency was “inactive”. In the case of `C/C=C(\C)C(=O)NCCN1C2=NC[C@H](Cc3ccccc3)N2C[C@H]1Cc1ccc(O)cc1`, the Potency is reported as 11.2 µM (active). In the case of `Cc1cc(=O)oc2ccc(OCC(=O)N3CCc4ccccc43)cc12`, the Potency is reported as 10 µM (active). In the case of `CC(=O)c1ccc(N/N=C(/C(N)=O)C2=NC(C)(C)Cc3ccccc32)cc1`, the Potency is reported as 7.08 µM (active). For `NC(=O)C1CCN(CC(=O)Nc2cccc(C(=O)Nc3cccc(C(F)(F)F)c3)c2)CC1`, the Potency was 2 µM (active). For `Cc1ccc(CS(=O)(=O)Cc2ccc(C(=O)NC3CCCC3)o2)cc1`, the Potency was 11.2 µM (active). For `Cc1[nH]c2ccccc2c(=O)c1C(=O)/C=C/c1ccccc1`, the Potency was 6.31 µM (active). For `Cc1onc(NC(=O)c2ccc([N+](=O)[O-])o2)c1Br`, the Potency was 12.6 µM (active). For `O=C(NC1CCCN(Cc2ccc(Cl)cc2)C1)c1cnc2ccccn2c1=O` (stereo not drawn), the Potency was 15.8 µM (active). For `CC1=Nc2cc(C(=O)N3CCCC3)ccc2Sc2ccc(C)cc21`, the Potency was 5.62 µM (active). For `O=C(NNC(=O)c1ccc(Br)s1)c1ccc(F)c(S(=O)(=O)N2CCOCC2)c1`, the Potency was “inactive”. With `COc1ccccc1CNC(=O)CN1C(=O)NC(c2ccccc2)(c2ccc(C)c(C)c2)C1=O` (stereo not drawn) the Potency was 12.6 µM (active). For `O=c1[nH]c(C(F)(F)F)nc2ccc3ccccc3c12`, the Potency was “inactive”. For `Cc1ccc2[nH]c3c(c2c1)CCCC3NC(=O)CCl` (stereo not drawn), the Potency was 4.47 µM (active). In the case of `CC(C)CCSc1nc(N)c(C#N)cc1C#N`, the Potency is reported as 6.31 µM (active). With `CCCCCCCn1c(=O)c(C(=O)OC)c(N)c2ccccc21` the Potency was 12.6 µM (active). With `CCN(CC)CCNC(=O)C1c2cc(OC)c(OC)cc2C(=O)N2CCc3ccccc3C12` (stereo not drawn) the Potency was 7.08 µM (active). With `COc1cccc(NC(=O)CSc2ccc3nnc(CCNC(=O)c4ccccc4)n3n2)c1` the Potency was 15.8 µM (active). For `CC(=O)Nc1ccc(NC(=O)c2ccc(C3SCC(=O)N3CCc3ccccc3)cc2)cc1` (stereo not drawn), the Potency was 8.91 µM (active). In the case of `COc1ccccc1OCC(=O)Nc1cc(Cl)ccc1Oc1ccccc1`, the Potency is reported as “inactive”. For `NC(=O)CC(NC(=O)Cc1ccc(Br)cc1)c1ccc(NC2CC3CCC2C3)c([N+](=O)[O-])c1` (stereo not drawn), the Potency was 15.8 µM (active). In the case of `CC(C)C(=O)NCCSc1c[nH]c2ccccc12`, the Potency is reported as “inactive”. For `COc1cccc(NC(=O)CSc2nc3ccccc3nc2N2CCCC2)c1`, the Potency was 14.1 µM (active). For `Cc1ccc(NC2=C/C(=N\S(=O)(=O)c3cccs3)c3ccccc3C2=O)c(C)c1`, the Potency was 0.282 µM (active). In the case of `CN1CC2=Cc3ccccc3OC23Oc2ccccc2C=C3C1`, the Potency is reported as 3.98 µM (active). In the case of `COc1ccc(S(=O)(=O)N2CCCCCC2)cc1C(=O)N(C)CC(=O)Nc1cc(C)ccc1C`, the Potency is reported as 7.94 µM (active). For `COc1cc(NC(=O)C2CCN(S(=O)(=O)c3ccc(N4CCCC4=O)cc3)CC2)cc(OC)c1`, the Potency was 14.1 µM (active). For `Cc1cc(=O)nc2c3ccccc3n(CC(=O)NCCC3=CCCCC3)n12`, the Potency was 12.6 µM (active). For `CCOc1ccccc1NC(=O)C(CC)Sc1nc2ccsc2c(=O)n1CCC(=O)O` (stereo not drawn), the Potency was 12.6 µM (active). With `COc1cc(Cn2nnc3ccccc32)ccc1O` the Potency was 12.6 µM (active). In the case of `Cc1cc2c(c(=O)n1Cc1ccco1)C(c1cccnc1)C(C#N)=C(N)O2` (stereo not drawn), the Potency is reported as “inactive”. In the case of `CCN1C(=O)[C@@H]2Cc3c([nH]c4ccccc34)C(c3ccc(OC)cc3)N2C1=S` (stereo partly drawn), the Potency is reported as 15.8 µM (active). In the case of `CCS(=O)(=O)N1Cc2ccccc2CC1C(=O)Nc1cccc(OC)c1` (stereo not drawn), the Potency is reported as “inactive”. With `C=C1c2c(Cl)ccc(O)c2C(O)=C2C(=O)[C@]3(O)C(O)=C(C(N)=O)C(=O)[C@@H](N(C)C)[C@@H]3[C@@H](O)C12` (stereo partly drawn) the Potency was 3.98 µM (active). In the case of `CC(=O)c1ccccc1OCC(O)CN1CCN(C(c2ccccc2)c2ccccc2)CC1` (stereo not drawn), the Potency is reported as 2.24 µM (active). For `CC(NC(=O)c1ccc([N+](=O)[O-])o1)C12CC3CC(CC(C3)C1)C2` (stereo not drawn), the Potency was 12.6 µM (active). In the case of `Cc1ccc(C)c(C(=O)CN2C3=NCCCN3c3ccccc32)c1`, the Potency is reported as 12.6 µM (active). In the case of `O=C(c1[nH]ncc1-c1cccc(Br)c1)C1CO1` (stereo not drawn), the Potency is reported as 12.6 µM (active). For `Fc1cc2nc(-c3ccncc3)[nH]c2cc1F`, the Potency was 10 µM (active). With `COC(=O)[C@H](Cc1ccccc1)N(C)S(=O)(=O)c1cccc(S(=O)(=O)N(C)[C@@H](Cc2ccccc2)C(=O)OC)c1` the Potency was 12.6 µM (active). For `Cn1c(=O)n(C)c2cc(NC(=O)CCl)ccc21`, the Potency was 2.24 µM (active). With `COc1ccc(-n2nc(C#N)c(Cl)cc2=O)cc1` the Potency was “inactive”. With `O=C(C[n+]1ccccc1)Nc1ccc(Cl)c([N+](=O)[O-])c1` the Potency was 12.6 µM (active).
